Measurements: PubChem BioAssay
Active and inactive are the calls of the source. Unless noted, the rule behind the calls is not given here.

Key:
[1] = compounds binding Alexa647 anti-His antibody – biochemical, small-molecule microarray, 635 nm fluorescence, artefact control for SMM control protein annotation, primary screen (AID 1128); details: higher = more signal;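 note: score merges feature fluorescence with signal-to-noise for each printed compound spot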
[2] = tested on: Human papillomavirus type 1a E7 protein (residues 1-88); experiment: HPV1a E7 small-molecule binders, primary screen, biochemical, small-molecule microarray, residues 1-88, 635 nm (AID 1129); details: small-molecule microarray binding, fluorescence 635 nm; higher = more signal
[3] = target: Focal adhesion kinase 1 (Homo sapiens) (UniProt Q05397); experiment: PTK2 protein binding on printed compound slides – biochemical, small-molecule microarray, 635/667 nm fluorescence, BSA, DTT, primary screen (AID 1130); details: 635 nm fluorescence, higher = more signal;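 note: composite of spot emission at 667 nm and signal to noise over triplicate slides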
Focal adhesion kinase 1 (Homo sapiens), sequence (Q05397 whole entry, looked up): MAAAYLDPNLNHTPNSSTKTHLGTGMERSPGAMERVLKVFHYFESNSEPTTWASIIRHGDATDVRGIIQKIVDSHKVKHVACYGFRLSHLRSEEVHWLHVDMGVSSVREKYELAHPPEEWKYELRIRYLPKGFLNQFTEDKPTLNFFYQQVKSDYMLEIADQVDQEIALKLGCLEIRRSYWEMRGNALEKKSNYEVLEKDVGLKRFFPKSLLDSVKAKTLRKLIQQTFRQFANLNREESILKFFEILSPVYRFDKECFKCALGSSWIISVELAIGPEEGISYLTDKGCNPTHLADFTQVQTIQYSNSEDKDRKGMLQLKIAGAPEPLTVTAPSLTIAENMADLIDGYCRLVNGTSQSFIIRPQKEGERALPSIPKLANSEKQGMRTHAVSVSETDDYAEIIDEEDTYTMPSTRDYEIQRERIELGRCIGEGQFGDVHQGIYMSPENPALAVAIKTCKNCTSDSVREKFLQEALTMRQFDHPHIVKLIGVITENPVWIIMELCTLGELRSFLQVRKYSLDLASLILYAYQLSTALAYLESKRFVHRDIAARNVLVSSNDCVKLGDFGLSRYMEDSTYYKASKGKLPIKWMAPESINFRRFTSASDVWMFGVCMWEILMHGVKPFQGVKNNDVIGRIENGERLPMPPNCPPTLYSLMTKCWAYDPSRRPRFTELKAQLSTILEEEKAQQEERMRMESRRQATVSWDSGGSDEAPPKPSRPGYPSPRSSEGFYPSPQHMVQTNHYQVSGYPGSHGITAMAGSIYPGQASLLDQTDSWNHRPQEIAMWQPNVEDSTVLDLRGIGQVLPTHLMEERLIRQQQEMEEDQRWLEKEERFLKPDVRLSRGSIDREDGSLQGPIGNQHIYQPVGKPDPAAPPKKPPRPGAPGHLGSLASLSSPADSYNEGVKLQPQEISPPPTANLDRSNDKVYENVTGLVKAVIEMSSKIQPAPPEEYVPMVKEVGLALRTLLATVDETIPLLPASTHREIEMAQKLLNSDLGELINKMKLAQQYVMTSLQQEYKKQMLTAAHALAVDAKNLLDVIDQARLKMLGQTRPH

[4] = tested on: Fibrinogen (Alexa647-labelled); experiment: Alexa647-fibrinogen binding to printed small molecules – biochemical, small-molecule microarray, 635/667 nm fluorescence, artefact control for SMM control-protein annotation, profiling panel (AID 1131); details: fibrinogen-A647 binding fluorescence, higher = more signal;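 note: z-score merges 667 nm fluorescence with per-spot signal-to-noise over triplicate slides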
[5] = target: Follistatin (Homo sapiens) (UniProt P19883); experiment: FST protein binding to printed compounds – biochemical, small-molecule microarray, 635/667 nm fluorescence, primary screen (AID 1132); details: 635 nm fluorescence, higher = more signal
Follistatin (Homo sapiens), sequence (P19883 whole entry, looked up): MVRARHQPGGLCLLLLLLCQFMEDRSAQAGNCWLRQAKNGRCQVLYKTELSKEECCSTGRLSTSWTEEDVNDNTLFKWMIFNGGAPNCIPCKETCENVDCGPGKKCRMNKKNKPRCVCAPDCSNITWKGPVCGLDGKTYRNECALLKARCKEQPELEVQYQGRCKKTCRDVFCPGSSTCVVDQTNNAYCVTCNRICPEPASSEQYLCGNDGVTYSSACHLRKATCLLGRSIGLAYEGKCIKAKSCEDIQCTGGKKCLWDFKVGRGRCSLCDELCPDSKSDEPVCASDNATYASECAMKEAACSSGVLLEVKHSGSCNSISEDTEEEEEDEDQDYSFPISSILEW

[6] = target: Fibroblast growth factor 2 (Homo sapiens) (UniProt P09038); experiment: basic fibroblast growth factor binding to printed compounds – biochemical, small-molecule microarray, 635/667 nm fluorescence, primary screen (AID 1133); details: FGF2, fluorescence 635/667, higher = more signal
Fibroblast growth factor 2 (Homo sapiens), sequence (P09038 whole entry, looked up): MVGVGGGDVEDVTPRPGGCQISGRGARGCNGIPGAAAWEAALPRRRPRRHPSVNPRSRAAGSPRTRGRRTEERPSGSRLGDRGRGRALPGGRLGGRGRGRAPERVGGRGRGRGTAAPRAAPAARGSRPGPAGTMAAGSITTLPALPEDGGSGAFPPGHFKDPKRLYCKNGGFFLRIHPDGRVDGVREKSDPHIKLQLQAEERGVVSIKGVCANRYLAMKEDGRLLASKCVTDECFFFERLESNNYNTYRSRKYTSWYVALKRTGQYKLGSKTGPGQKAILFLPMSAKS

[7] = JC-1 mitochondrial potential readout, lung cancer cells – cell-based, A549, JC-1 fluorescence, basal, 24 h, 100 nL, profiling panel (AID 1138); details: higher = more signal;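 note: A549 lung adenocarcinoma cells under basal conditions with no added stimulus; test concentration not given here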
Lefty1 = Lefty1 protein binding to printed compounds – biochemical, small-molecule microarray, 635/667 nm fluorescence, primary screen (AID 1139); details: fluorescence 635/667, higher = more signal
[8] = tested on: wheat germ agglutinin (Triticum aestivum), Alexa647-labelled; experiment: Alexa647-WGA lectin binding to printed small molecules – biochemical, small-molecule microarray, 635/667 nm fluorescence, artefact control for SMM control-protein annotation, profiling panel (AID 1140); details: WGA-A647 binding, 635 nm fluorescence, higher = more signal;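 note: score merges 667 nm feature emission with signal to noise over triplicate slides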
[9] = target: Luciferin 4-monooxygenase (Photinus pyralis) (UniProt P08659); experiment: inhibition of purified Photinus pyralis luciferase – biochemical, luminescence, purified enzyme, 2006 set, primary screen (AID 1141); details: purified firefly luciferase, SteadyGlo luminescence, 30 min; higher = more signal, called active from +8 up or from −8 down;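 note: cell-free assay with purified firefly luciferase at 100 ng per well in PBS; test concentration not given here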
Luciferin 4-monooxygenase (Photinus pyralis), sequence (P08659 whole entry, looked up): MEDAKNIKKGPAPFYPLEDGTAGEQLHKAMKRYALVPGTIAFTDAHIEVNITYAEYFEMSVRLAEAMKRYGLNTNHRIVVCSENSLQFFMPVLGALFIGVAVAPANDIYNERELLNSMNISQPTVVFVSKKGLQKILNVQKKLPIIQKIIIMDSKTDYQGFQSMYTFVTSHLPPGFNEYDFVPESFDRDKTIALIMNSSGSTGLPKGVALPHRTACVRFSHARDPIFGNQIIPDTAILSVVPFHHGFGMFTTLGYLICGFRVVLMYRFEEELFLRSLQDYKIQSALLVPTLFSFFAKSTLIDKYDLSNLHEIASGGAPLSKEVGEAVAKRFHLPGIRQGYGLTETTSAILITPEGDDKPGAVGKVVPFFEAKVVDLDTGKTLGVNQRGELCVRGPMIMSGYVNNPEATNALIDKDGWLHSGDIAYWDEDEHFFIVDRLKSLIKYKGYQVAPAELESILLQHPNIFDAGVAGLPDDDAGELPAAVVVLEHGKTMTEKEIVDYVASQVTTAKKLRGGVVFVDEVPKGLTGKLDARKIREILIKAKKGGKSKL

[10] = tested on: Wnt5a (protein binding on small-molecule microarray); experiment: small molecules binding Wnt5a protein – biophysical, small-molecule microarray, 635/667 nm fluorescence, primary screen (AID 1142); details: 635 nm fluorescence, higher = more signal;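 note: fluorescence read at 667 nm with signal to noise per printed feature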
[11] = ATP-based viability of Huh7 replicon cells – cell-based, CellTiter-Glo luminescence, basal, 48 h, cytotoxicity control for HCV replication inhibitor project, primary screen (AID 1143); details: higher = more signal, called active from +8 up or from −8 down;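 note: Huh7 hepatoma cells carrying a hepatitis C replication reporter with no stimulus; test concentration not given here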
[12] = Pseudomonas biofilm growth suppression – PAO1 strain, BacTiter-Glo luminescence, LB-PBS, primary screen (AID 1144); details: P. aeruginosa PAO1 biofilm, 12 h, higher = more signal
[13] = basal CRE-LacZ reporter activity in PC12 – cell-based, unstimulated, primary screen (AID 1145); details: no forskolin, luminescence, 4.5 h, higher = more signal, called active from +8 up or from −8 down
[14] = forskolin-driven CRE-LacZ activity in PC12 – cell-based, CRE-LacZ reporter, forskolin-stimulated, primary screen (AID 1146); details: luminescence, 4.5 h, higher = more signal, called active from +8 up or from −8 down;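 note: PC12 cells with 6xCRE LacZ reporter stimulated by forskolin 10 µM; beta-galactosidase reporter signal reflecting CREB driven transcription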
[15] = target: Streptavidin (Streptomyces avidinii) (UniProt P22629); experiment: compounds binding control protein streptavidin – biophysical, small-molecule microarray, 635/667 nm fluorescence, artefact control for SMM compound annotation, primary screen (AID 1147); details: higher = more signal;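 note: signal reflects streptavidin binding to arrayed compounds as a control protein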
Streptavidin (Streptomyces avidinii), sequence (P22629 whole entry, looked up): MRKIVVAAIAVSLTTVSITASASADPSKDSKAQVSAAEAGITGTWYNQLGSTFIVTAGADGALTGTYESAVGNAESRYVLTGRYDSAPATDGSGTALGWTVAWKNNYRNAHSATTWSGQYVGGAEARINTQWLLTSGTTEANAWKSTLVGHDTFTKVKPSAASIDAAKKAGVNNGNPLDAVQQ

[16] = probe aInhba binding on compound microarray – biochemical, small-molecule microarray, 635/667 nm fluorescence, primary screen (AID 1148); details: higher = more signal;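 note: score merges 667nm spot fluorescence with signal-to-noise for antibody binding to printed compounds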
Torsin-1A (Homo sapiens) [17] = target: Torsin-1A (Homo sapiens) (UniProt O14656); experiment: TOR1A wild-type binding on microarray – cell lysate, small-molecule microarray, lysate, 635/667 nm, primary screen (AID 1149); details: COS7 hTOR1A-WT lysate, 635 nm fluorescence, higher = more signal
Torsin-1A (Homo sapiens), sequence (O14656 whole entry, looked up): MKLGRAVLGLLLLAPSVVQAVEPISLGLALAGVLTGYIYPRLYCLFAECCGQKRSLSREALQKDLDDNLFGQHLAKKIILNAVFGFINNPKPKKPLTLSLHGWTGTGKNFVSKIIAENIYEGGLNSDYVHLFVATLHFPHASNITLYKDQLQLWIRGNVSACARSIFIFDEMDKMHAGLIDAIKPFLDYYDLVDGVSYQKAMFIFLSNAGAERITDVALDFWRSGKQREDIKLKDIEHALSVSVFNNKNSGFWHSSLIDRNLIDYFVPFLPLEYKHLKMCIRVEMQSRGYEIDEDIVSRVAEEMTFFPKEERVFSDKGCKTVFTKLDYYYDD

Torsin-1A (Homo sapiens) [18] = target: Torsin-1A (Homo sapiens) (UniProt O14656); experiment: torsin A mutant lysate binding on microarrays – cell lysate, small-molecule microarray, COS7 lysate, 635/667 nm fluorescence, primary screen (AID 1150); details: COS7 hTOR1A mutant lysate, 635 nm fluorescence, higher = more signal;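 note: score pools 667 nm emission and signal to noise measuring lysate protein binding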
[19] = tested on: Sonic hedgehog protein (Shh); experiment: Sonic hedgehog microarray binding compounds – biochemical, small-molecule microarray, 635/667 nm fluorescence, primary screen (AID 1151); details: 635 nm fluorescence, higher = more signal;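 note: Shh protein binding to compounds spotted on small-molecule microarray slides; score combines spot fluorescence intensity with signal-to-noise across triplicate slides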

SMILES	composite z-score [1]	composite z-score [2]	composite z-score [3]	composite z-score [4]	composite z-score [5]	composite z-score [6]	z-score [7]	composite z-score (Lefty1)	composite z-score [8]	z-score [9]	composite z-score [10]	z-score [11]	z-score [12]	z-score [13]	z-score [14]	composite z-score [15]	composite z-score [16]	composite z-score (Torsin-1A (Homo sapiens) [17])	composite z-score (Torsin-1A (Homo sapiens) [18])	composite z-score [19]
CCc1cc2c(nc1CC)CCN(CCC(C)=NOC[C@@H](C)[C@H](OCc1ccccc1)C(C)C)C2	2.64	-0.684	-0.846	-1.69	-0.862	-1.39	0.874	-0.465	-0.323	-1.77 (inactive)	-0.608	-1.09 (inactive)	0.241 (inactive)	0.387 (inactive)	0.113 (inactive)	-1.39	-0.302	-0.94	-1.22	-0.267
C[C@H]1CC[C@H]2C(=O)O[C@H](CO)CN2[C@@H]1c1ccc(Br)cc1	-0.15	0.015	0.638	0.0011	0.0723	0.103	0.69	0.353	-0.004	-0.19 (inactive)	0.0217	-0.98 (inactive)	-1.38 (inactive)	-0.557 (inactive)	-0.816 (inactive)	0.0279	-0.202	0.345	-0.363	-0.0013
C[C@@H](c1ccccc1)N1C(=O)[C@H]2[C@H]3[C@H](O)[C@H](O)CC(=NNC(=O)OCc4ccccc4)[C@@H]3CC[C@H]2C1=O	-0.23	-1.01	0.37	-0.864	1.43	1.66	-0.383	1.39	-0.212	0.574 (inactive)	0.15	0.231 (inactive)	-0.479 (inactive)	-0.38 (inactive)	0.0869 (inactive)	-0.31	-0.335	3.35	3.49	2
CCC1=NOC(CCC2CC(OC(=O)NCc3cccc4c3OCO4)CC3(CCCC(COC(=O)NCCc4ccc(Cl)cc4)O3)O2)C1 (stereo not given)	0.696	0.459	-0.123	0.663	0.0801	1.24	-0.415	0.497	-0.191	0.74 (inactive)	-0.165	-0.379 (inactive)	0.612 (inactive)	-0.0755 (inactive)	-0.51 (inactive)	-0.136	-0.0963	0.217	0.672	0.358
CCOC(=O)[C@H](CC(C)C)NC(=O)CCC1CC(OC(=O)NCc2ccc3c(c2)OCO3)CC2(CCCC(COC(=O)NCCOC)O2)O1 (stereo not given in full)	0.418	0.758	-0.379	0.942	0.589	0.725	-0.119	0.847	0.609	0.713 (inactive)	-0.0334	-0.413 (inactive)	0.211 (inactive)	0.56 (inactive)	0.59 (inactive)	0.0301	-0.0006	-0.0402	0.354	1.46
CC(C)[C@@H](OCc1ccccc1)[C@H](C)C=NO[C@@H](C)c1cn([C@H](CO)Cc2ccccc2)nn1	0.08	-0.147	-0.0232	-0.157	-0.0854	0.346	-1.02	0.249	0.0578	-0.197 (inactive)	-0.0307	-0.927 (inactive)	0.496 (inactive)	0.843 (inactive)	-0.0785 (inactive)	-0.0202	-0.107	0.752	0.441	0.26
O=C1[C@H]2CCn3c(=O)n(-c4ccccc4)c(=O)n3[C@H]2[C@H](O)[C@@H]2O[C@H]12	-0.0114	0.301	-0.339	0.418	-0.0705	0.127	0.718	0.278	0.465	0.0786 (inactive)	0.0253	0.332 (inactive)	0.102 (inactive)	-0.0164 (inactive)	0.0871 (inactive)	0.556	-0.272	0.0097	0.109	0.24
CC(C)(C)N1C(=O)[C@H]2[C@@H]3C(=CC[C@H]2C1=O)C(=O)[C@H]1O[C@H]1[C@H]3O	0.23	-0.137	-0.339	-1.06	0.1	-0.17	-0.732	-0.0815	0.844	-2.65 (inactive)	-0.264	-6.85 (inactive)	0.652 (inactive)	-0.748 (inactive)	-3.08 (inactive)	-0.5	-0.127	1.84	-0.0252	0.981
COC(=O)[C@@H]1CC[C@H](C)[C@@H](c2ccc(Br)cc2)N1C[C@@H](O)CN=[N+]=[N-]	0.215	-0.0633	-0.0902	0.128	0.4	0.4	-0.822	0.45	-0.0107	0.0386 (inactive)	0.538	-3.06 (inactive)	-1.91 (inactive)	0.105 (inactive)	-0.571 (inactive)	0.398	-0.224	0.54	-0.117	0.581
CO[C@H]1C[C@@H]2C[C@H](O)CC(CC(=O)O[C@@H](C=CCC(C)C)C[C@@H]3CC[C@H](C)[C@@H](C1)O3)O2	0.583	0.959	0.122	0.707	0.719	0.361	-0.589	0.749	0.0954	-0.0042 (inactive)	0.318	-0.454 (inactive)	0.883 (inactive)	2.64 (inactive)	0.405 (inactive)	0.645	-0.0494	0.778	0.183	1.02
